In PubChem BioAssay (NCATS):
Values joined by “and” are separate entries in the source; they are usually repeats but may differ in a detail not shown here. Equal entries are not always repeated. Records with an inconclusive call do not appear. Active and inactive are the calls of the source. Calls come from the whole dose curve.

Target: Vitamin D3 receptor (Homo sapiens) (UniProt P11473)
Experiment: qHTS assay for small molecule agonists of vitamin D receptor signaling (AID 588543);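 note: 0% = DMSO basal and 100% = reference agonist control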
Settings: HEK293T VDR-UAS-bla, beta-lactamase ratio, 16 h; series mostly up to 76.8 µM; activation: at the top concentration
Method in brief: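 GeneBLAzer VDR-UAS-bla HEK293T cells in 2% charcoal-stripped FBS medium were dosed with compound titrations for 16 h at 37 °C; CCF4 β-lactamase readout (405 nm ex, 460/530 nm em). EC50 and efficacy from Hill fits, normalized to 50 nM calcitriol (100%) and DMSO (0%).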

Vitamin D3 receptor (Homo sapiens), sequence (P11473 whole entry, looked up): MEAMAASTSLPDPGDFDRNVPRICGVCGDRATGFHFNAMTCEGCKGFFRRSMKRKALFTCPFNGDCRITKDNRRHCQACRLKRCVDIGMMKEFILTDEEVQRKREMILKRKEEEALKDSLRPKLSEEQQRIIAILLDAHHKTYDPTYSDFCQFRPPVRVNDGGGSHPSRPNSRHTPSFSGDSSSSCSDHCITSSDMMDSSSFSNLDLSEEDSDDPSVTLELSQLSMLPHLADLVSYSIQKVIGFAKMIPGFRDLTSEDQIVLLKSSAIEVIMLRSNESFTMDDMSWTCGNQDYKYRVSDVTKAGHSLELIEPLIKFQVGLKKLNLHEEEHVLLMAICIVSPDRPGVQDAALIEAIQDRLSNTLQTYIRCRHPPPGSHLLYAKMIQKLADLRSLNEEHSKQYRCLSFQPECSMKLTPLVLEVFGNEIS

SMILES	outcome	activation
C/C(=N\NC(=O)Nc1cc(F)cc(F)c1)c1ncccc1C(=O)O	inactive	
CCCC1COC(Cn2cncn2)(c2ccc(Cl)cc2Cl)O1 (stereo not drawn)	inactive	
Cc1cnc(C2=NC(C)(C(C)C)C(=O)N2)c(C(=O)O)c1 (stereo not drawn)	inactive	
O=S(=O)(c1ccc(O)cc1)c1ccc(O)cc1		4.77% (inactive)
CCOP(=O)(O)C(N)=O		3.94% (inactive)
CCOc1nc(NC)nc(NC(=O)NS(=O)(=O)c2ccccc2C(=O)OC)n1		2.43% (inactive)
COc1ccc(O)c(C(C)(C)C)c1		3.77% (inactive)
CCOP(=S)(OCC)SCC(=O)NC(C)C		-4.02% (inactive)
Clc1ccc([C@]2(Cn3cncn3)C[C@@H](Br)CO2)c(Cl)c1	inactive	
CCOP(=O)(SC(C)CC)SC(C)CC (stereo not drawn)		1.44% (inactive)
CNC(=O)Oc1cccc2c1OC(C)(C)C2O (stereo not drawn)		3.31% (inactive)
C/C(=N\C(N)=O)N(C)Cc1ccc(Cl)nc1		2.74% (inactive)
O=S1OC[C@@H]2[C@H](CO1)[C@@]1(Cl)C(Cl)=C(Cl)[C@]2(Cl)C1(Cl)Cl (stereo partly drawn)	inactive	
C=CCC1=C(C)[C@@H](OC(=O)[C@@H]2[C@@H](C=C(C)C)C2(C)C)CC1=O		1.04% (inactive)
CCOC1Oc2ccc(OS(C)(=O)=O)cc2C1(C)C (stereo not drawn)		-1.5% (inactive)
Nc1ccc([N+](=O)[O-])cc1Cl		-4.49% (inactive)
CCNc1nc(NC(C)(C)C)nc(SC)n1		2.12% (inactive)
CCOP(=O)(OCC)SCSCC		-2.2% (inactive)
CCOP(=O)(OCC)SCSC(C)(C)C		0.641% (inactive)
COC(=O)c1ccccc1CS(=O)(=O)NC(=O)Nc1nc(OC)cc(OC)n1		0.942% (inactive)
Cc1cc(Cl)ccc1OCC(=O)O		-2.18% (inactive)
CCOP(=S)(S)OCC		2.02% (inactive)
CCCCN(CC)C(=O)SCCC		3.41% (inactive)
O=[N+]([O-])c1ccc(Oc2ccc(C(F)(F)F)cc2[N+](=O)[O-])cc1		-11% (inactive)
C/C=C(\C)C(=O)O[C@H]1C[C@@H](OC(C)=O)[C@@]2(C(=O)OC)CO[C@H]3[C@@H](O)[C@@](C)([C@]45O[C@@]4(C)[C@H]4C[C@@H]5O[C@@H]5OC=C[C@@]54O)[C@H]4[C@]1(CO[C@]4(O)C(=O)OC)[C@@H]32		-2.82% (inactive)
C=CC1(C)OC(=O)N(c2cc(Cl)cc(Cl)c2)C1=O (stereo not drawn)		-0.799% (inactive)

Test system: not listed separately
Experiment: qHTS assay for small molecule agonists of retinoid X receptor alpha signaling (AID 588544);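 for activation: 0% = DMSO basal wells and 100% = reference agonist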
Settings: HEK293T RXRa-UAS-bla, beta-lactamase reporter, 18 h; 530 nm emission

SMILES	max response
C/C(=N\NC(=O)Nc1cc(F)cc(F)c1)c1ncccc1C(=O)O	4% and -10.7%
CCCC1COC(Cn2cncn2)(c2ccc(Cl)cc2Cl)O1 (stereo not drawn)	1.7%
Cc1cnc(C2=NC(C)(C(C)C)C(=O)N2)c(C(=O)O)c1 (stereo not drawn)	-18.8% and -4.8%
O=S(=O)(c1ccc(O)cc1)c1ccc(O)cc1	-2.49%
CCOP(=O)(O)C(N)=O	-12.7%
COc1ccc(O)c(C(C)(C)C)c1	-14.4%
CCOP(=S)(OCC)SCC(=O)NC(C)C	-3.21%
CCOP(=O)(SC(C)CC)SC(C)CC (stereo not drawn)	-25%
CNC(=O)Oc1cccc2c1OC(C)(C)C2O (stereo not drawn)	-10.1%
C/C(=N\C(N)=O)N(C)Cc1ccc(Cl)nc1	-8.24%
O=S1OC[C@@H]2[C@H](CO1)[C@@]1(Cl)C(Cl)=C(Cl)[C@]2(Cl)C1(Cl)Cl (stereo partly drawn)	-0.24%
FC(F)(F)c1ccc(OCCCOc2c(Cl)cc(OCC=C(Cl)Cl)cc2Cl)nc1	5.75%
C=CCC1=C(C)[C@@H](OC(=O)[C@@H]2[C@@H](C=C(C)C)C2(C)C)CC1=O	6.67%
Cc1ccccc1C(=O)Nc1cccc(OC(C)C)c1	-12.9%
CCOC1Oc2ccc(OS(C)(=O)=O)cc2C1(C)C (stereo not drawn)	7.47%
Nc1ccc([N+](=O)[O-])cc1Cl	-7.96%
CCCCC(CC)C(=O)Cl (stereo not drawn)	-20.2%
CCNc1nc(NC(C)(C)C)nc(SC)n1	-0.223%
CCOP(=O)(OCC)SCSCC	-4.7%
CCOP(=O)(OCC)SCSC(C)(C)C	4.09%
CNC(=O)Oc1ccc(N(C)C)c(C)c1	-30.4%
COC(=O)c1ccccc1CS(=O)(=O)NC(=O)Nc1nc(OC)cc(OC)n1	-9.59%
Cc1cc(Cl)ccc1OCC(=O)O	-7.53%
CCOP(=S)(S)OCC	-7.79%
CCCCN(CC)C(=O)SCCC	-10.1%
C/C=C(\C)C(=O)O[C@H]1C[C@@H](OC(C)=O)[C@@]2(C(=O)OC)CO[C@H]3[C@@H](O)[C@@](C)([C@]45O[C@@]4(C)[C@H]4C[C@@H]5O[C@@H]5OC=C[C@@]54O)[C@H]4[C@]1(CO[C@]4(O)C(=O)OC)[C@@H]32	-0.369%

Target: Retinoic acid receptor RXR-alpha (Homo sapiens) (UniProt P19793)
Experiment: as above
Settings: HEK293T RXRa-UAS-bla, beta-lactamase reporter, 18 h; series mostly up to 76.7 µM; activation: at the top concentration

Retinoic acid receptor RXR-alpha (Homo sapiens), sequence (P19793 whole entry, looked up): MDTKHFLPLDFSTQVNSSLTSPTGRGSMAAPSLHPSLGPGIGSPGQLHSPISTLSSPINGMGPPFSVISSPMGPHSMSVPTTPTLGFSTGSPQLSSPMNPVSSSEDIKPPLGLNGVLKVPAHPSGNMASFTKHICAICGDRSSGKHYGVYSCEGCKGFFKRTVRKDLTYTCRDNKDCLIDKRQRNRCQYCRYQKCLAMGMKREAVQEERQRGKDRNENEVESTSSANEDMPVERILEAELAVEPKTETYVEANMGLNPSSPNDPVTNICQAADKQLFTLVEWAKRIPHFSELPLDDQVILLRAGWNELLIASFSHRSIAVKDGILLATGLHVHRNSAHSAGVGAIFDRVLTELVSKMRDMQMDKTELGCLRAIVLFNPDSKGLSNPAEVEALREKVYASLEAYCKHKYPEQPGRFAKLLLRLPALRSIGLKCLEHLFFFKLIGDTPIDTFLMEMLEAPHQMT

SMILES	Potency	activation
C/C(=N\NC(=O)Nc1cc(F)cc(F)c1)c1ncccc1C(=O)O	inactive	
CCCC1COC(Cn2cncn2)(c2ccc(Cl)cc2Cl)O1 (stereo not drawn)		-4.78% (inactive)
Cc1cnc(C2=NC(C)(C(C)C)C(=O)N2)c(C(=O)O)c1 (stereo not drawn)	inactive	
O=S(=O)(c1ccc(O)cc1)c1ccc(O)cc1		19.1% (inactive)
CCOP(=O)(O)C(N)=O		15.7% (inactive)
COc1ccc(O)c(C(C)(C)C)c1		14.6% (inactive)
CCOP(=S)(OCC)SCC(=O)NC(C)C		-7.44% (inactive)
CCOP(=O)(SC(C)CC)SC(C)CC (stereo not drawn)		9.41% (inactive)
CNC(=O)Oc1cccc2c1OC(C)(C)C2O (stereo not drawn)		-0.884% (inactive)
C/C(=N\C(N)=O)N(C)Cc1ccc(Cl)nc1		20.2% (inactive)
O=S1OC[C@@H]2[C@H](CO1)[C@@]1(Cl)C(Cl)=C(Cl)[C@]2(Cl)C1(Cl)Cl (stereo partly drawn)		-18.6% (inactive)
FC(F)(F)c1ccc(OCCCOc2c(Cl)cc(OCC=C(Cl)Cl)cc2Cl)nc1		-28.4% (inactive)
C=CCC1=C(C)[C@@H](OC(=O)[C@@H]2[C@@H](C=C(C)C)C2(C)C)CC1=O		5.86% (inactive)
Cc1ccccc1C(=O)Nc1cccc(OC(C)C)c1		12.3% (inactive)
CCOC1Oc2ccc(OS(C)(=O)=O)cc2C1(C)C (stereo not drawn)		-12.6% (inactive)
Nc1ccc([N+](=O)[O-])cc1Cl		-7.76% (inactive)
CCCCC(CC)C(=O)Cl (stereo not drawn)		28.1% (inactive)
CCNc1nc(NC(C)(C)C)nc(SC)n1		3.19% (inactive)
CCOP(=O)(OCC)SCSCC		-5.72% (inactive)
CCOP(=O)(OCC)SCSC(C)(C)C		-11.5% (inactive)
CNC(=O)Oc1ccc(N(C)C)c(C)c1		9.77% (inactive)
COC(=O)c1ccccc1CS(=O)(=O)NC(=O)Nc1nc(OC)cc(OC)n1		-4.05% (inactive)
Cc1cc(Cl)ccc1OCC(=O)O		-5.07% (inactive)
CCOP(=S)(S)OCC		-6.03% (inactive)
CCCCN(CC)C(=O)SCCC		8.66% (inactive)
C/C=C(\C)C(=O)O[C@H]1C[C@@H](OC(C)=O)[C@@]2(C(=O)OC)CO[C@H]3[C@@H](O)[C@@](C)([C@]45O[C@@]4(C)[C@H]4C[C@@H]5O[C@@H]5OC=C[C@@]54O)[C@H]4[C@]1(CO[C@]4(O)C(=O)OC)[C@@H]32		2.48% (inactive)
